This note sets out measurements from the supplement of paper PMC9399229.

Structures are written as SMILES. Where a name gives a salt, the structure may show the parent alone. In all, about 1,900 compounds were measured (“relative cell viability (CellTiter-Glo), compound plus cabozantinib, relative to the cabozantinib arm (arm median 1.05; reference not stated)”: median about 1.1, lowest 2% from about 0.15 on). Many of the other results were omitted from the sample, so the lowest values are more common in it than they were.

For the assay, the system named is Hep3B. Description: relative cell viability (CellTiter-Glo), compound plus cabozantinib, relative to the cabozantinib arm (arm median 1.05; reference not stated) (fraction); higher = more viable cells (less growth inhibition). Conditions: cabozantinib 2 µM; 4 days. Background: In ATP-based viability assays light output follows the ATP content of the culture.
With `CC(C)n1c(/C=C/C(O)CC(O)CC(=O)O)c(-c2ccc(F)cc2)c2ccccc21` (stereo unspecified) [Fluvastatin Sodium], the relative cell viability stood at 1.14. On to `CC[C@H]1[C@@H](O)[C@@H]2[C@H](CC[C@]3(C)[C@@H]([C@H](C)CCC(=O)O)CC[C@@H]23)[C@@]2(C)CC[C@@H](O)C[C@@H]12` [Obeticholic Acid], for which the relative cell viability was 1.12.

Regarding `COc1ccc(-c2ccc3c(N4CCOCC4)nc(N4C[C@@H](C)O[C@@H](C)C4)nc3n2)cc1CO`, the relative cell viability amounted to 0.773. `COc1ccc(C[C@H](N)C(=O)N[C@H]2[C@@H](O)[C@H](n3cnc4c(N(C)C)ncnc43)O[C@@H]2CO)cc1` [Puromycin 2HCl]: the relative cell viability was determined as 0.0197. The value for `CNc1ncnc2c1ncn2[C@@H]1O[C@H](CO)[C@@H](O)[C@H]1O` [N6-methyladenosine (m6A)] was 1.21. With `COc1nc(N)nc2c1ncn2[C@@H]1O[C@H](CO)[C@@H](O)[C@@H]1O` [Nelarabine], the relative cell viability is 1.17. As for `S=C(NCc1ccc2c(c1)OCO2)N1CCN(c2ncnc3c2oc2ccccc23)CC1` [Amuvatinib (MP-470)], the figure is 1.03; as for `Cc1cnc(Nc2ccc(N3CCN(C)CC3)cc2)nc1Nc1cccc(S(=O)(=O)NC(C)(C)C)c1`, 0.281; as for `C=CCn1c(=O)c2cnc(Nc3ccc(N4CCN(C)CC4)cc3)nc2n1-c1cccc(C(C)(C)O)n1`, 0.144. On to `C=CC(=O)Nc1cccc(Sc2nc(Nc3ccc(N4CCN(C)CC4)cc3)ncc2Cl)c1`, for which the relative cell viability worked out at 0.747. The value for `C=CC(=O)Nc1ccc2ncnc(Nc3ccc(OCc4cccc(F)c4)c(Cl)c3)c2c1` was 0.775. As for `CCCc1ccc(OCC(=O)N(Cc2nc(-c3cccnc3)no2)C(C)C)cc1`, the figure is 1.16; as for `C#C[C@]1(O)CC[C@H]2[C@@H]3CCC4=CC(=O)CC[C@@H]4[C@H]3CC[C@@]21C` [Norethindrone], 1.06; as for `CC1(C)S[C@@H]2[C@H](NC(=O)[C@H](N)c3ccccc3)C(=O)N2[C@H]1C(=O)O` [Ampicillin Trihydrate], 1.08. As for `CC1(C)S[C@@H]2[C@H](NC(=O)[C@H](N)c3ccccc3)C(=O)N2[C@H]1C(=O)O` [Ampicillin sodium], the figure is 1.16; as for `OCc1c[nH]c2ccccc12` [Indole-3-carbinol], 1.11; as for `O=C(O)CCCc1c[nH]c2ccccc12` [3-Indolebutyric acid (IBA)], 1.07.

As to `O=C(/C=C/c1ccc(CN(CCO)CCc2c[nH]c3ccccc23)cc1)NO` [LAQ824 (Dacinostat)], the relative cell viability came out at 0.11.

`OC[C@H]1O[C@H](O[C@]2(CCl)O[C@H](CCl)[C@@H](O)[C@@H]2O)[C@H](O)[C@@H](O)[C@H]1Cl` [Sucralose]: the relative cell viability was found to be 1.05. `CN1CCC(CNc2ccc3ncc(-c4cccc(OC(F)(F)F)c4)n3n2)CC1` [SGI-1776 free base]: the relative cell viability worked out at 0.976. `COc1cccc2c1c(O)c(C(=O)N(C)c1ccc(C(F)(F)F)cc1)c(=O)n2C` [Tasquinimod]: the relative cell viability amounted to 1.19.

Consider `Cc1cccc(-c2nn3c(c2-c2ccnc4ccc(C(N)=O)cc24)CCC3)n1`, for which the relative cell viability is 0.91. As for `CC(=O)OCOC(=O)CN(CC(=O)OCOC(C)=O)c1ccccc1OCCOc1ccccc1N(CC(=O)OCOC(C)=O)CC(=O)OCOC(C)=O`, the relative cell viability worked out at 1.22. On to `CCc1cc(Nc2nccc(-c3c(-c4ccc(OC)c(C(=O)Nc5c(F)cccc5F)c4)nc4ccccn34)n2)c(OC)cc1N1CCC(N2CCN(S(C)(=O)=O)CC2)CC1`, for which the relative cell viability was 1.32. As for `CCOC(=O)C1=C(N)Oc2ccc(Br)cc2C1C(C#N)C(=O)OCC` (stereo unspecified), the figure is 1.02; as for `CC(C(=O)O)c1ccc(C(=O)c2cccs2)cc1` (stereo unspecified) [Suprofen], 1.11. As for `COc1ccc(C[C@H](NC(=O)[C@H](C)NC(=O)CN2CCOCC2)C(=O)N[C@@H](Cc2ccccc2)C(=O)[C@@]2(C)CO2)cc1`, the relative cell viability was 0.23.

On to `O=C(O)c1cc(C(F)(F)F)ccc1N1CC[C@H](OCc2ccccn2)C1`, for which the relative cell viability stood at 0.958. The value for `CCN1C[C@H](C)n2c(c(O)c3c(=O)n(Cc4ccc(F)c(Cl)c4)nc(C(=O)NC)c32)C1=O` was 1.14; that for `Cc1cccc(C)c1NC(=O)C1CCCCN1C` (stereo unspecified) [Mepivacaine HCl] was 1.03.

As for `COc1ccc(S(=O)(=O)N(CCO)c2ccccc2CN(C)C/C=C/c2ccc(Cl)cc2)cc1` [KN-93 Phosphate], the relative cell viability is 1.14. As for `CC(C)C(=O)Oc1ccc(CO)cc1[C@H](CCN(C(C)C)C(C)C)c1ccccc1` [Fesoterodine Fumarate], the relative cell viability is 1.1.

Regarding `C[C@@H](CN1CC(=O)NC(=O)C1)N1CC(=O)NC(=O)C1` [Dexrazoxane HCl (ICRF-187, ADR-529)], the relative cell viability was 1.1. For `CN1CCN(CCOc2cc(OC3CCOCC3)c3c(Nc4c(Cl)ccc5c4OCO5)ncnc3c2)CC1` [Saracatinib (AZD0530)], the relative cell viability was 1.09. Regarding `Cn1cc(/C=C2\C(=O)Nc3cccnc32)c2ccccc21`, the relative cell viability was found to be 1. The value for `CC(=O)S[C@@H]1CC2=CC(=O)CC[C@]2(C)[C@H]2CC[C@@]3(C)[C@@H](CC[C@@]34CCC(=O)O4)[C@H]12` [Spironolactone] was 1.1.

In the case of `Cn1c(=O)c2c(ncn2CC(O)CO)n(C)c1=O` (stereo unspecified) [Dyphylline], the relative cell viability was 1.22. As for `Cn1c(=O)c(F)c(Nc2ccc(I)cc2F)c2c(=O)n(C[C@@H](O)CO)cnc21`, the figure is 0.14; as for `COc1cc(F)c(F)c(Nc2ccc(I)cc2F)c1NS(=O)(=O)C1(C[C@H](O)CO)CC1` [Refametinib (RDEA119, Bay 86-9766)], 0.196; as for `CC1=C(C(=O)OC2CCCCC2)C(c2ccc([N+](=O)[O-])cc2)C2=C(CC(C)(C)CC2=O)N1` (stereo unspecified), 1.31. As for `Cc1c(OCC(F)(F)F)ccnc1C[S+]([O-])c1nc2ccccc2[nH]1` (stereo unspecified) [Lansoprazole], the figure is 1.2.
